Data published in PubChem BioAssay.

experiment: growth suppression of yeast trafficking mutant, preliminary HTS, modulators of trafficking downstream of Golgi apparatus project, 1536-format plate, OD 615 nm (AID 637); details: yeast transport mutant growth, absorbance 615 nm, 18 h; active compounds read high; in the data active = inhibition above about 30%; inactive = the rest

inhibition, inactive:
CCn1c(SCC(=O)Nc2nnc(C)s2)nnc1-c1ccncc1 6.17%, O=C1CN(Cc2ccccc2)C(=NCc2ccco2)S1 2.95%, COc1ccc(NC(=O)c2cc(C(C)C)on2)c(OC)c1 -2%, COc1ccc(N2CCN(CCCNC(=O)C3(S(=O)(=O)c4ccc(Cl)cc4)CC3)CC2)cc1 -2.54%, O=c1oc2ccccc2c2c1ncn2-c1ccccc1 -2.13%, O=C(Cn1ncc2ccccc21)N1CCN(c2cccc(C(F)(F)F)c2)CC1 -1.97%, O=C(NCc1ccccn1)c1cccs1 4.1%, O=C(NC1CCCC1)C1CC1c1ccccc1 (stereo not given) 1.15%, CCNc1nc(N2CCOCC2)nc(N(c2ccccc2)c2ccccc2)n1 -10%, Cc1ccc(S(=O)(=O)N(C)Cc2cc3ccccc3[nH]c2=O)cc1 -6.91%, COc1ccc(S(=O)(=O)N2CCN(CC(=O)Nc3ccc(C)c(F)c3)CC2)cc1 -1.94%, CC(C)(C)C(=O)/C=C(\N)c1ccccn1 -4.92%, O=c1c2cc(N3CCOCC3)ccc2[nH]c(=S)n1CCCN1CCCCC1 -8.36%, O=C(CC1CCS(=O)(=O)C1)Nc1ccc[nH]c1=O (stereo not given) -8%, CCC(=O)c1ccc(OC(=O)c2ccc(Br)o2)cc1 8.2%, CC1CCN(CCn2c(=S)[nH]c3ncccc3c2=O)CC1 0.83%, CC(C)CC(=O)CN1C(=O)C2(OCCO2)c2ccccc21 1.83%, CS(=O)(=O)c1ccc2nc(NC(=O)CCC(=O)c3cccs3)sc2c1 4.35%, O=S(=O)(NCc1cn2ccsc2n1)c1ccc2c(c1)OCCO2 -2.26%, CC1(CC(=O)O)C(=O)N=C2C=CC=CN21 (stereo not given) 0.16%, CCN(CC)S(=O)(=O)c1cccc(-c2nnc(SCC(N)=O)n2CCc2ccccc2)c1 -6.35%, CC1(C)Cc2noc(N)c2C(C)(C)N1O 2.7%, CCOc1ccc(Cc2nn[nH]n2)cc1 -3.49%, CC(C)NC(=O)CSc1nnc(-c2ccc(C(C)(C)C)cc2)n1C -3.65%, C=CCC(NCc1ccco1)c1ccc(OC)cc1OC (stereo not given) 0.36%, CCN(c1cccc(C(F)(F)F)c1)S(=O)(=O)c1ccc2c(c1)CCN2C(=O)C1CC1 -1%, COc1ccc(OC)c(S(=O)(=O)N2CCC(C(=O)NCC3CCCO3)CC2)c1 (stereo not given) -3.49%, Cn1c(COc2ccc(Cl)cc2)nnc1SCC(=O)NC1CCCCC1 20.8%, CCN(c1c(C)n(C)n(-c2ccccc2)c1=O)S(C)(=O)=O 4.29%, CCc1nc(N)c(C#N)c(-c2ccc(OC)c(OC)c2)c1C 3.33%, CSCCC(NC(=O)c1occc1C)C(=O)O (stereo not given) 2.83%, Cc1cccc(N2CCN(S(=O)(=O)c3ccc4c(c3)CCC(=O)N4)CC2C)c1 (stereo not given) -2.18%, c1cnn(-c2cc(N3CCOCC3)ncn2)c1 21.6%, Cc1cccc(NC(=O)COc2ccc(Br)cc2)n1 11%, CCOC(=O)c1ccc(-c2c(C(=O)OCC)oc3cc(O)c(CC)cc3c2=O)o1 11.6%, CC(C)NC(=O)CSCc1ccccc1Cl 0.97%, O=C(CSc1n[nH]c(-c2cccs2)n1)N1CCN(S(=O)(=O)c2ccccc2)CC1 9.84%, O=S(=O)(c1ccc2ccccc2c1)N1CCCCC1 -8.67%, C=CCn1c(CC#N)nnc1N1CCOCC1 -2.22%, COc1ccc(OC)c(C2=NOC(C(=O)Nc3cccnc3)C2)c1 (stereo not given) 1.09%
